In PubChem BioAssay (NCI) one finds growth data, which are given here for nine compounds.

SMILES strings stand for the structures. The panel holds about 83,000 compounds, 20% with a hit somewhere; the sample as a whole holds those more often.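 Cells were grown in 96-well plates and exposed to the test compound at a single concentration for 48 hours; results are reported as percent growth, with values below 10 considered active.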 Values without a mark were called inactive. Activity calls are given as the source filed them.

Common to all, as to assay: NCI-60 one-dose screen, 48 h (100 = growth as untreated, 0 = no growth, -100 = all killed)
Details in all cases: 10 µM unless noted

The subject of assay [1] is NCI-H23 lung.
For assay [2], the system named is NCI-H226 lung.
For assay [3], the system named is NCI-H322M lung.
Assay [4] relates to HOP-62 NSCLC.
Assay [5] relates to NCI-H460 lung.
Assay [6] deals with HOP-92 NSCLC.
In assay [7] the test system is NCI-H522 lung.
Assay [8] relates to A549/ATCC NSCLC.
Assay [9] concerns 786-0 renal.
The test system of assay [10] is DU-145 prostate.
Assay [11] has as its system K-562 leukemia.
In assay [12] the test system is MALME-3M melanoma.
For assay [13], the system named is MDA-MB-231 breast.
The subject of assay [14] is SF-268 CNS.
The test system of assay [15] is SF-295 CNS.
The test system of assay [16] is SF-539 CNS.
Assay [17] deals with UACC-257 melanoma.
The subject of assay [18] is M14 melanoma.
In assay [19] the test system is RXF 393 renal.

Regarding `CC(/C=N/NC(=O)c1cc(-c2ccco2)[nH]n1)=C\c1ccccc1`, the growth in assay [1] was 93%; in [2], 88.5%; in assay [3], 93.3%; in assay [4], 95.4%; in [5], 127%; in [6], 57.6%. For the same compound, the growth in [7] was 110%; in assay [8], 105%; in assay [9], -91.2% (active); in assay [10], 101%; in [11], 86.6%; in assay [12] it was 91.3%. Besides, the growth in assay [13] was 102%; in assay [14] it was 93.9%; in assay [15], 69.9%; in assay [16], 102%; in assay [17] it was 89.9%; in assay [18], 95%.
Regarding `Clc1ccc(/C=N\N=c2\scc(-c3ccc(Cl)cc3)n2/N=C/c2ccc(Cl)cc2)cc1`, the growth in assay [1] is 94.4%; in assay [2], 111%; in assay [3], 95.7%; in [4] it was 107%; in assay [5], 97.9%; in [6], 106%. The growth in assay [7] is 68.7%; in [8], 75.7%; in assay [9], 98.1%; in assay [10] it was 105%; in assay [12], 100%; in assay [13], 101%. The growth in assay [19] was 108%; in assay [14], 97.8%; in [15], 109%; in assay [16] it was 96.1%; in assay [17], 77.9%.
With `COc1cc2oc3cc(C)oc(=O)c3c2cc1OC`, the growth in assay [1] is 94.1%; in assay [2], 96.8%; in [3], 103%; in [4], 93.2%; in [5] it was 105%; in assay [6], 92.9%. In addition, the growth was 82.1% in assay [7]; 87.7% in assay [8]; 83.4% in [9]; 99.6% in assay [10]; 128% in assay [11]; 99.4% in [13]. The growth in assay [19] is 104%; in assay [14], 108%; in assay [15], 89.7%; in assay [16], 94.8%; in assay [17], 92.8%; in [18] it was 102%.
Consider `CCCCN(CCCC)CCCn1c(=O)c2sc3ncccc3c2n2nnc(-c3ccccc3)c12`, for which the growth is 101% in assay [1]; 105% in [2]; 103% in assay [3]; 105% in assay [4]; 105% in [5]; 74.8% in [6]. Moreover, the growth in assay [7] was 89.5%; in [8], 102%; in [9] it was 108%; in [10] it was 114%; in assay [11], 108%; in assay [13], 93.8%. The growth was 111% in assay [19]; 112% in [14]; 99.6% in assay [16]; 104% in assay [17]; 107% in [18].
Regarding `C=C(C)[C@@H]1CC[C@@]2(C(=O)O)CC[C@]3(C)C(CCC4[C@@]5(C)CCC(OS(=O)(=O)c6ccccc6)C(C)(C)C5CC[C@]43C)C12` (stereo partly drawn), the growth in [1] is 37.2%; in assay [2], 69.2%; in [3], 73.6%; in assay [4], 57.4%; in [5], 42.3%; in [6] it was 51%. For the same compound, the growth is 32.5% in assay [7]; 17.8% in assay [8]; 56.5% in assay [9]; 55.4% in [10]; 46.5% in assay [11]; 67.4% in [13]. Also, the growth was 73.8% in assay [19]; 70.6% in assay [14]; -32.7% (active) in assay [15]; 52.4% in assay [16]; 32% in assay [17]; 60.8% in assay [18].
For the compound `CC1(C)N=C(N)N=C(N)N1c1cccc(CN)c1`, the growth in [1] is 93.2%; in assay [2], 92.7%; in assay [3], 94.3%; in assay [4], 92.3%; in [5], 111%; in assay [6], 80.5%. Besides, the growth was 80.7% in assay [7]; 91% in [8]; 99.1% in [9]; 109% in assay [10]; 116% in [11]; 98.8% in [13]. Besides, the growth in assay [19] was 103%; in [14], 101%; in [15], 94.7%; in assay [16], 99.3%; in [17], 86.5%; in assay [18] it was 96.7%.
As for `Clc1ccc(-c2nnc(Cn3ccnc3)o2)cc1`, the growth was 93.9% in [1]; 102% in assay [2]; 113% in assay [3]; 89.3% in [4]; 112% in assay [5]; 132% in [6]. Also, the growth in [7] is 115%; in assay [8], 100%; in assay [9], 94%; in assay [10], 115%; in assay [11], 95.8%; in [12], 120%. Further, the growth in [13] was 102%; in assay [14] it was 103%; in assay [15] it was 119%; in [16], 98.9%; in assay [17] it was 111%; in assay [18], 87.1%.
With `CCOc1cccnc1/C=N/NC(N)=S`, the growth in assay [1] was 73.8%; in [2] it was 53.9%; in assay [3], 6.61% (active); in assay [4], 64.9%; in [5] it was 19.9%; in assay [6] it was 46.5%. The growth in [7] is 79.1%; in assay [8] it was 48%; in assay [9], 51.6%; in [10] it was 34.4%; in assay [11], 31.4%; in [13], 49.6%. Further, the growth in assay [19] was 61.4%; in assay [14] it was 32.9%; in [15], 5.53% (active); in assay [16], 47.7%; in [17], 95.7%.
For `COc1cc(C2CC(=O)Nc3n[nH]c(-c4ccccc4)c32)cc(OC)c1OC` (stereo not drawn), the growth in assay [1] is 81.6%; in assay [2] it was 91.8%; in [3] it was 94.1%; in assay [4], 58%; in assay [5], 67.5%; in [6] it was 77.4%. Besides, the growth in assay [7] was 30.1%; in assay [8], 46%; in assay [9], 75.3%; in [10], 102%; in assay [11], 24.6%; in [12] it was 68.5%. The growth in assay [13] is 63.9%; in [14], 90.7%; in assay [15] it was 75.5%; in [16], 81.2%; in assay [18], 53.3%.
